# Pf Dd2 inh – qHTS Primary assay for Inhibitors of Plasmodium falciparum Dd2 growth in vitro; P. falciparum Dd2 growth, SYBR Green, 72 h; Potency, µM (titrated, usually from 28.9 µM), without a hit: top-dose activity, negative = inhibition, hits mostly inhibitors; 120,000 compounds, 4.3% hits; AID 1347417, 2020; active means well fitted inhibition curve with a large enough effect;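 further: plate controls were DMSO vehicle for no effect and reference drug for full effect; nearly all actives have a fitted effect of over 65% in size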
#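 Infected erythrocytes (Dd2, 0.3% parasitemia, 2.5% hematocrit final) are added to compound in RPMI-1640/Albumax II medium, grown 72 h at 37C in low oxygen, then lysed with saponin/Triton-X containing SYBR Green and read by fluorescence.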
# Active calls of the source: *; i = inactive; [ ] = another dose, or the depositor's remark. Shown is part of a subset that was picked to be rich in hits. Potency means the concentration at half of the fitted maximal effect.
SMILES,Pf Dd2 inh
Cc1n[nH]c(C)c1S(=O)(=O)N(CC(=O)Nc1ccc(C(F)(F)F)cc1)c1ccc(C(C)C)cc1,0%
O=C(CCc1nc2ccccc2[nH]c1=O)N1CCN(CCn2cncn2)CC1,9%
CO[C@H]1C(=O)N(C2CCN(C(=O)c3cccc(C#N)c3)CC2)[C@H]1c1ccncc1,30%
COCCn1ncc(N2CCC(NC(=O)c3cc(C)cc(C)c3)CC2)cc1=O,i
O=C(c1ccc2nccn2c1)N1CCC(C(O)CCc2ccccc2)CC1 (stereo not drawn),-24%
Clc1ccccc1-c1nc(Nc2ccccc2)nc2ccc(Br)cc12,-17%
COc1ccc(CNC(=O)N2CCCCCCNC(=O)CC2)cc1,-9%
CCOc1ccc(C(=O)Nc2c(C(=O)N3CCN(c4ccccc4F)CC3)oc3ccccc23)cc1,-9%
Cc1cc(C(=O)N2CC(F)(F)C[C@H]2c2nnc(C)o2)no1,-14%
CC(C)NC(=O)N[C@H]1C[C@H]2C(=O)NC[C@@H](CCC(=O)N3CCCCC3)N2C1,8%[44.1 µM]
CC(C)NC(=O)N1CCCCCNC(=O)[C@@H]2CCCC[C@@H]21,26%
Cc1cccc(CSc2nc3cc(C(=O)NC4CCCC4)ccc3c(=O)n2Cc2ccccc2)c1,18%
O=C(C1CC1)N1CCc2cc(Br)cc(S(=O)(=O)Nc3ccc(F)c(F)c3)c21,0%
CCN(CC)C(=O)C(C)[C@@H]1CC[C@@]2(C)CC[C@H](NC(=O)CC(C)(C)C)[C@@H](C)[C@@H]2[C@H]1O (stereo partly drawn),i
O=C(Cn1cccc1-c1nc(-c2ccc3c(c2)OCO3)no1)Nc1ccc(Cl)cc1,2µM*
CC(C)(C)OC(=O)N1CCC(c2c(C(=O)N3CCN(C(=O)c4ccco4)CC3)cnn2-c2ccccc2Cl)CC1,11µM*
COc1ccc(N2CCN(C(=O)CSc3nc(-c4ccc(C(C)C)cc4)no3)CC2)cc1,0.28µM*
CC(C)CN(CC1CN(C(=O)Nc2cccc(Cl)c2)CCO1)C(=O)c1ccc(F)cc1 (stereo not drawn),i
COCc1nnc2n1CCC(NC(=O)c1ccc3cc[nH]c3c1)CC2 (stereo not drawn),5%
Cc1ccc(C)c(CN2CCn3c(nn(CCCOc4ccc(F)cc4)c3=O)C2=O)c1,-10%
Cn1nccc1C(=O)N1CCCCCCNC(=O)[C@@H]2C[C@@H](c3nc(-c4cccnc4)no3)C[C@@H]21,-24%
O=C(N[C@@H]1COCC[C@@H]1OCc1ccccc1)c1n[nH]c2c1COCC2,-6%
CCOCCCNC(=O)N1CCC(N2CC3CC(C2)[C@H]2CCCC(=O)N2C3)CC1 (stereo partly drawn),13%
Cc1ccc(C2Cn3nnc(C(=O)NCc4ccc(F)cc4)c3CO2)cc1 (stereo not drawn),i
Cc1ccc(C(=O)N2CCC([C@@H]3CNC[C@H]3CO)CC2)cc1F,-18%
SMILES,Pf Dd2 inh
COc1ccccc1C(=O)N[C@H]1[C@H](O)[C@H](O)C[C@@H]1c1ccc(C(F)(F)F)cc1,i
C[C@@H]1CCC[C@H](C)N1CC(=O)N1CCn2nc(Cc3ccccc3)cc2C1,11µM*
Cc1cnn(CCC(=O)N[C@@H]2COCC[C@H]2OCc2ccccn2)c1,-13%
COc1ccc(-c2nc3cc(C)ccc3cc2CN2CCC[C@H]2C(N)=O)cc1OC,-6%
CCN1C(=O)CCN(C(=O)Nc2ccc(C)c(C)c2)CC12CCOCC2,-4%
Cc1ccc(CCNC(=O)c2ccc3c(Cl)c4c(nc3c2)CCCC4)cc1,-4%
COc1cccc(CN2CCCC(c3ccc(C(=O)O)cc3)C2)c1OC (stereo not drawn),-2%
O=C(O)C[C@@H]1CCN(C(=O)C2CCC2)C[C@@H]1CCN1CCC(n2c(=O)[nH]c3ccccc32)CC1,12%
N#Cc1cccc(C(=O)N2CCC(Cc3nc(-c4ccncc4)n[nH]3)C2)c1 (stereo not drawn),i
CN1CCC(NC(=O)c2cccc3c2CCN3C(=O)Nc2ccccc2)CC1,i
Fc1ccc(CN2CCC3(CC(c4cccc(C(F)(F)F)c4)=NO3)C2)cc1 (stereo not drawn),10µM*
O=C(Cc1ccccn1)N1CCC(N2CC3CCCN3C2=O)CC1 (stereo not drawn),9%[44.1 µM]
Fc1ccc(CN2CCCC3(CC(c4cccc(C(F)(F)F)c4)=NO3)C2)cc1 (stereo not drawn),-16%
Cn1cc(S(=O)(=O)c2ccccc2)c(=O)c2cc(F)c(N3CCCCCC3)cc21,8.9µM*
CCc1ccc(N2CC(c3noc(-c4ccco4)n3)CC2=O)cc1 (stereo not drawn),46%
COc1ccccc1Oc1c(CCC(=O)NCC2CCCO2)c(C)nn1-c1ccc(F)cc1 (stereo not drawn),i
CCC1CN(C(=O)c2ccc3ccccc3n2)CCC(=O)N1Cc1ccccc1 (stereo not drawn),-26%
O=C(CN1C(=O)C2(SCC(=O)N2c2ccc(F)c(F)c2)c2ccccc21)Nc1ccccc1F (stereo not drawn),13µM*
Cc1ccc(Cn2c(=O)n(Cc3ccc(C(=O)NC4CCN(Cc5ccccc5)CC4)cc3)c(=O)c3ccccc32)cc1,7%
O=C(c1ccc(C(F)(F)F)cc1)N1CCCC(c2nn(-c3ccccc3)c(=O)[nH]2)C1 (stereo not drawn),-14%
O=c1cc(-c2ccccc2)c2ccc3c(c2o1)CN(Cc1cccc(Cl)c1)CO3,0.63µM*
